Measured values published in publication PMC4336329 (PLoS ONE, 2015).
Among all 310,000 compounds or so, about 14,000 (4.5%) showed an effect of 50% or more. The effect is printed as a negative number. The entries come from a sample that favours strong results as a whole.

Target: human ether-à-go-go-related gene (hERG) potassium channel (human, UniProt Q12809)
Assay: primary screen, population patch clamp on CHO cells stably expressing hERG; higher = less effect of the substance
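Further: peak tail current of the secondary pulse compared with the same well before compound.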

Chain of human ether-à-go-go-related gene (hERG) potassium channel (Q12809 whole entry, looked up): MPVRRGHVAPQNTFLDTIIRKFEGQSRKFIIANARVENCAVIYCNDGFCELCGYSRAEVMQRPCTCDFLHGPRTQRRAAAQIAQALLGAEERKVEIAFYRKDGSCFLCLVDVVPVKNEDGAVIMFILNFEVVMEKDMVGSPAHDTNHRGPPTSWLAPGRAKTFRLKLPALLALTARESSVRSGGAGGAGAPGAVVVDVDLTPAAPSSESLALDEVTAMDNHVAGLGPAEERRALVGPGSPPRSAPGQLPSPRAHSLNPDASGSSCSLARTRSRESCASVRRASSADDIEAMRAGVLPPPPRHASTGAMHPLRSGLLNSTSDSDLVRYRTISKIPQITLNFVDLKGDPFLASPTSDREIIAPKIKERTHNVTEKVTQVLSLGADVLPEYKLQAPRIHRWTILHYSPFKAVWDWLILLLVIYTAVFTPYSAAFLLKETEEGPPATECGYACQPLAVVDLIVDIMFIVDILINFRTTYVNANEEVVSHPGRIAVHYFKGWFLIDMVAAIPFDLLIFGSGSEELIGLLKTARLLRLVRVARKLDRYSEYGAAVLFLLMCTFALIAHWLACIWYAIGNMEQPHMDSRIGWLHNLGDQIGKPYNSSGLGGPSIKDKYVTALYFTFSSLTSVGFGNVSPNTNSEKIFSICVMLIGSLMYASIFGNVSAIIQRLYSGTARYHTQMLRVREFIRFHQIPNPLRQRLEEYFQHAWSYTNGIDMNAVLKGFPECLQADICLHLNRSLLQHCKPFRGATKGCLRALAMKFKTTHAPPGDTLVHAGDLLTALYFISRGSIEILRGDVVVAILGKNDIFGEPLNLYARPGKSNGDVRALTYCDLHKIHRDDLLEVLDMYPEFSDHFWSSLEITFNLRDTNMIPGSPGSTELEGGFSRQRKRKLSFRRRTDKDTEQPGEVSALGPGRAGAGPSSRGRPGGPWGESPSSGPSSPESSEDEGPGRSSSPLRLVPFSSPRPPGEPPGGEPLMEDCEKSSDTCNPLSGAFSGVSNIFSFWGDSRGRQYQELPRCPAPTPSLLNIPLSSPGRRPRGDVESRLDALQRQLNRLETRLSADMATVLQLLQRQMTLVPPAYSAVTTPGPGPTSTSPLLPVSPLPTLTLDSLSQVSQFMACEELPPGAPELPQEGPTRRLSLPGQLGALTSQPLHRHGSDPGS

Compared with CC1CCCC(NC(=S)Nc2cccc(S(=O)(=O)N(C)C)c2)C1C (stereo not shown), CN1CCN(C(=O)CN(C)S(=O)(=O)c2ccc(F)cc2)CC1 is higher in “hERG current change (%, negative = inhibition) at 10uM” value: 13.7% for the first, 16.8% for the second.

Going from CCOC(=O)/C=C1\SCC(=O)N1CC(=O)Nc1ccccc1OC(F)F to CCOc1ccc(NC(=O)c2ccccc2NC(=O)CN2CCN(C(C)=O)CC2)cc1, the “hERG current change (%, negative = inhibition) at 10uM” value falls from 18.8% to -3.2%.

Compared with O=C(Nc1ccc(NC(=O)c2cccs2)c(Cl)c1)c1ccco1, Cc1cc(C)c(OCC(=O)Nc2cccc(NC(=O)c3ccco3)c2)c(Br)c1 is higher in “hERG current change (%, negative = inhibition) at 10uM” value: -39.4% for the first, 1.79% for the second.

Compared with Cc1ccc(CNC(=O)Cn2cnc(S(=O)(=O)N3CCC(C)CC3)c2)o1, Cc1ccc(CNC(=O)Cn2cnc(S(=O)(=O)N3CCCCC3)c2)o1 is higher in “hERG current change (%, negative = inhibition) at 10uM” value: -62.1% for the first, -2.35% for the second.

Going from CN(CC(=O)N1CCN(c2ccccn2)CC1)S(=O)(=O)c1ccc(Cl)cc1 to CN(CC(=O)N1CCN(c2ccccn2)CC1)S(=O)(=O)c1ccc(Br)cc1, the “hERG current change (%, negative = inhibition) at 10uM” value falls from -46.2% to -54.8%.

First: CN(CC(=O)N1CCN(c2ccc(F)cc2)CC1)S(=O)(=O)c1ccc(F)cc1
Second: Cc1ccc(S(=O)(=O)CC(=O)N2CCN(c3ccc(F)cc3)CC2)cc1
The “hERG current change (%, negative = inhibition) at 10uM” value of the first is lower: -53.2% for the first, -51.5% for the second.

First: Nc1ncc(Br)cc1S(=O)(=O)NCCC(=O)N1CCN(c2ccccn2)CC1
Second: Nc1ncc(Br)cc1S(=O)(=O)NCCC(=O)N1CCN(c2ncccn2)CC1
The “hERG current change (%, negative = inhibition) at 10uM” value of the first is lower: -55.4% for the first, -25.6% for the second.

Going from O=C(Cn1cnc(S(=O)(=O)N2CCCCC2)c1)NCc1ccco1 to CC(=O)c1ccc(N2CCN(C(=O)Cn3cnc(S(=O)(=O)N4CCCCC4)c3)CC2)cc1, the “hERG current change (%, negative = inhibition) at 10uM” value falls from 8.34% to 7.48%.

First: Nc1ncc(Br)cc1S(=O)(=O)NCCC(=O)N1CCN(c2ccccc2)CC1
Second: O=C(CS(=O)(=O)c1ccc(F)cc1)N1CCN(c2ccccc2)CC1
The “hERG current change (%, negative = inhibition) at 10uM” value of the first is higher: -8.45% for the first, -42.4% for the second.

Compared with CN(CC(=O)N1CCN(c2ccccn2)CC1)S(=O)(=O)c1ccccc1, O=C(CCS(=O)(=O)c1ccccc1)N1CCN(c2cccc(C(F)(F)F)c2)CC1 is lower in “hERG current change (%, negative = inhibition) at 10uM” value: -12.8% for the first, -43.1% for the second.

Compared with COc1ccc(S(=O)(=O)N(C)CC(=O)N2CCN(c3ccc(F)cc3)CC2)cc1OC, Cc1ccc(C)c(N2CCN(C(=O)CN(C)S(=O)(=O)c3ccc4c(c3)CCC(=O)N4)CC2)c1 is higher in “hERG current change (%, negative = inhibition) at 10uM” value: -44% for the first, -41.5% for the second.

First: CC1(C)C[C@H](O)[C@]2(CO)CC[C@]3(C)C(=CCC4[C@@]5(C)CC[C@H](O)C(C)(C)C5CC[C@]43C)[C@@H]2C1 (stereo partly shown)
Second: CCc1c(C(=O)NNC(=S)NC2CCCCC2)csc1C
The “hERG current change (%, negative = inhibition) at 10uM” value of the first is lower: -13.9% for the first, 16.3% for the second.

Going from O=C(CSc1nnc2ccccn12)NCc1ccco1 to CCOc1ccc(NC(=O)NCc2ccco2)cc1, the “hERG current change (%, negative = inhibition) at 10uM” value falls from 22.3% to 16.4%.

First: O=C1CC(NNc2nc3ccccc3s2)C(=O)N1c1ccccc1 (stereo not shown)
Second: O=C1NC2=C(CCc3ccccc32)C(c2ccccc2)N1 (stereo not shown)
The “hERG current change (%, negative = inhibition) at 10uM” value of the first is higher: -1.89% for the first, -20.8% for the second.

First: O=C(CSc1nnc(-c2ccccc2)c2ccccc12)NCCN1C(=O)CSC1=O
Second: OC(CNCCc1ccccc1)c1ccccc1 (stereo not shown)
The “hERG current change (%, negative = inhibition) at 10uM” value of the first is lower: -27.6% for the first, -0.0558% for the second.

Going from O=C(CSc1ccccn1)Nc1ccc2c(c1)OCCO2 to COC(=O)C(C#N)c1nc2ccccc2nc1N1CCN(Cc2ccc3c(c2)OCO3)CC1 (stereo not shown), the “hERG current change (%, negative = inhibition) at 10uM” value falls from 8.07% to -2.48%.

First: O=C(Nc1cccnc1)c1cc2cc(Br)ccc2o1
Second: O=C(NCc1ccc(F)cc1)c1ccncc1
The “hERG current change (%, negative = inhibition) at 10uM” value of the first is lower: 8.93% for the first, 13.7% for the second.

Going from Cc1cc(-c2n[nH]c(=S)n2/N=C/c2ccco2)n[nH]1 to Cc1sc2ncnc(OCC(=O)N3CCN(C(=O)c4ccco4)CC3)c2c1C, the “hERG current change (%, negative = inhibition) at 10uM” value falls from 7.99% to -30.8%.

Compared with Cc1ccc(S(=O)(=O)CC(=O)N2CCN(c3ccccc3F)CC2)cc1, Cc1ccc(S(=O)(=O)CC(=O)N2CCN(c3cccc(C(F)(F)F)c3)CC2)cc1 is lower in “hERG current change (%, negative = inhibition) at 10uM” value: -16.8% for the first, -50.4% for the second.

Compared with Cc1ccc(CC(=O)N2CCN(c3cccc(C(F)(F)F)c3)CC2)cc1, Cn1cnc(S(=O)(=O)N2CCN(c3cccc(C(F)(F)F)c3)CC2)c1 is higher in “hERG current change (%, negative = inhibition) at 10uM” value: -9.64% for the first, 7.43% for the second.

Going from Cc1cccc(N2CCN(C(=O)CN(C)S(=O)(=O)c3ccc4c(c3)CCC(=O)N4)CC2)c1C to Cc1cccc(N2CCN(C(=O)CCNS(=O)(=O)c3ccc4c(c3)CCC(=O)N4)CC2)c1C, the “hERG current change (%, negative = inhibition) at 10uM” value rises from -60.5% to -44.6%.

Compared with CC1CCN(S(=O)(=O)c2cn(CC(=O)N3CCN(c4cccc(C(F)(F)F)c4)CC3)cn2)CC1, Cc1ccc(CN2CCSc3ccc(C(=O)N4CCN(c5ncccn5)CC4)cc32)cc1 is higher in “hERG current change (%, negative = inhibition) at 10uM” value: -54% for the first, 19% for the second.

Going from CC(=NCC1CCCO1)c1c(O)n(-c2ccc(C)cc2)c(=O)[nH]c1=O (stereo not shown) to Cc1ccc(C2NC(=O)NC3=C2CCc2ccccc23)cc1 (stereo not shown), the “hERG current change (%, negative = inhibition) at 10uM” value rises from -8.18% to 2.59%.

Compared with O=S1(=O)CCC(N=Nc2c(O)n(Cc3ccccc3)c3ccccc23)C1 (stereo not shown), C=CCOC(=O)C(C#N)c1nc2ccccc2nc1N1CCN(Cc2ccccc2)CC1 (stereo not shown) is lower in “hERG current change (%, negative = inhibition) at 10uM” value: -25.1% for the first, -62.1% for the second.

Compared with COc1cc(C)ccc1OCCOc1c(C)cccc1Cl, C/C=C/c1ccc(OCCN2C(=O)NC(C)(C)C2=O)c(OC)c1 is higher in “hERG current change (%, negative = inhibition) at 10uM” value: 2.01% for the first, 6.58% for the second.

Going from CCOC(=O)c1ccccc1NC(=O)c1cn(-c2ccc(C)c(C)c2)c(=O)c2ccccc12 to CCOC(=O)c1ccc(COC(=O)c2cc3ccccc3oc2=O)o1, the “hERG current change (%, negative = inhibition) at 10uM” value falls from -2.12% to -48.6%.

First: CC(CN1CCCC1)OC(=O)c1ccc(F)cc1.Cl (stereo not shown)
Second: Cc1sc2ncnc(SCC(=O)Nc3ccc(CN4CCCC4)cc3)c2c1C
The “hERG current change (%, negative = inhibition) at 10uM” value of the first is higher: -10.1% for the first, -72.6% for the second.

Compared with COC(=O)CNC(=O)c1ccc(C)s1, CCOC(=O)c1cccc(NC(=O)c2c(O)[nH]c(=O)[nH]c2=O)c1 is lower in “hERG current change (%, negative = inhibition) at 10uM” value: -0.614% for the first, -2.88% for the second.

Going from O=c1cc(C(F)(F)F)c2sc(N3CCCCC3)nc2[nH]1 to Cc1sc2ncnc(SCC(=O)N3CCCC3)c2c1C, the “hERG current change (%, negative = inhibition) at 10uM” value falls from 20.1% to 2.1%.

Going from Cc1ccc(C(=O)N/C(=C\c2ccc(F)cc2)C(=O)NCc2ccncc2)cc1 to Cc1ccc(C(=O)N/C(=C/c2ccc(F)cc2)C(=O)NCc2ccncc2)cc1, the “hERG current change (%, negative = inhibition) at 10uM” value rises from -75.9% to -72.8%.

Going from O=C(NCc1ccncc1)/C(=C\c1ccc(F)cc1)NC(=O)c1ccccc1 to CN(C)c1ccc(/C=C(\NC(=O)c2ccccc2)C(=O)NCc2ccncc2)cc1, the “hERG current change (%, negative = inhibition) at 10uM” value rises from -70.9% to -12.8%.

Going from CSc1ccc(/C=C(/NC(=O)c2ccc(C)cc2)C(=O)Nc2cccc(F)c2)cc1 to CSc1ccc(/C=C(\NC(=O)c2ccc(C)cc2)C(=O)NN)cc1, the “hERG current change (%, negative = inhibition) at 10uM” value falls from 6.66% to -10.9%.

Going from O=C(NCc1ccco1)/C(=C/c1ccc(F)cc1)NC(=O)c1ccccc1 to Cc1ccc(NC(=O)/C(=C/c2ccncc2)NC(=O)c2ccccc2)cc1, the “hERG current change (%, negative = inhibition) at 10uM” value rises from -14.1% to -9.82%.

Going from O=C(O)c1cccc(-n2cccc2/C=N/O)c1 to O=C(O)c1ccc(NS(=O)(=O)c2ccc(Cl)c(Cl)c2)cc1O, the “hERG current change (%, negative = inhibition) at 10uM” value falls from 11.4% to -1.71%.

First: Cc1ccnc(NC(=O)CCC(=O)N(CC(=O)NC(C)(C)C)C2CCCC2)c1
Second: Cc1nc(SCC(=O)Nc2ccc(CN3CCCC3)cc2)c2c(C)c(C)sc2n1
The “hERG current change (%, negative = inhibition) at 10uM” value of the first is higher: 1% for the first, -35.3% for the second.

Going from O=C(NCCSc1ncc(-c2ccc(F)cc2)[nH]1)c1ccco1 to Cc1ccc(C(=O)Nc2ccc(N3CCN(C(=O)c4ccco4)CC3)cc2)cc1, the “hERG current change (%, negative = inhibition) at 10uM” value rises from -37.1% to 10.4%.

Compared with O=C(O)c1ccc2ccccc2c1O.OCc1cc(C(O)CNCCCCCCOCCCCc2ccccc2)ccc1O (stereo not shown), OCc1cc(C(O)CNCCCCCCOCCCCc2ccccc2)ccc1O (stereo not shown) is lower in “hERG current change (%, negative = inhibition) at 10uM” value: -45.5% for the first, -57.9% for the second.

Going from CCN(CC)CCCN1C(=O)c2oc3ccccc3c(=O)c2C1c1cc(OC)ccc1OC (stereo not shown) to COc1ccc(-c2csc3nc(-c4ccccc4F)oc(=O)c23)cc1OC, the “hERG current change (%, negative = inhibition) at 10uM” value rises from -13% to -3.61%.

First: CC(C)COC(=O)C(C#N)c1nc2ccccc2nc1N1CCN(Cc2ccccc2)CC1 (stereo not shown)
Second: CC(C)OC(=O)C(C#N)c1nc2ccccc2nc1N1CCN(Cc2ccccc2)CC1 (stereo not shown)
The “hERG current change (%, negative = inhibition) at 10uM” value of the first is higher: -12% for the first, -18.6% for the second.

Going from N#CC(C(=O)NC1CC1)c1nc2ccccc2nc1N1CCN(C/C=C/c2ccccc2)CC1 (stereo not shown) to N#CC(C(=O)NC1CC1)c1nc2ccccc2nc1N1CCCC1 (stereo not shown), the “hERG current change (%, negative = inhibition) at 10uM” value rises from -58.9% to -7.63%.

Compared with CC1CCN(c2nc3ccccc3nc2C(C#N)C(=O)NC2CCCCC2)CC1 (stereo not shown), COCCOC(=O)C(C#N)c1nc2ccccc2nc1N1CCN(Cc2ccccc2)CC1 (stereo not shown) is lower in “hERG current change (%, negative = inhibition) at 10uM” value: 10.1% for the first, -64.3% for the second.

First: COCC(C)OC(=O)C(C#N)c1nc2ccccc2nc1N1CCN(Cc2ccccc2)CC1 (stereo not shown)
Second: COc1ccc(N2CCN(C(=O)CSc3ncnc4c3cnn4-c3ccccc3C)CC2)cc1
The “hERG current change (%, negative = inhibition) at 10uM” value of the first is lower: -31% for the first, 10.8% for the second.

Compared with CSc1ccc(/C=C/C(=O)c2ccc(NC(=O)Cc3ccccc3)cc2)cc1, CC(=O)Nc1ccc(NC(=O)CSc2ncnc3sc(C)c(C)c23)cc1 is higher in “hERG current change (%, negative = inhibition) at 10uM” value: -4.59% for the first, 8.58% for the second.

First: O=C1NC2=C(CCc3ccccc32)C(c2ccc(Br)cc2)N1 (stereo not shown)
Second: O=C(CSc1ncnc2c1cnn2-c1ccccc1Cl)N1CCN(C(=O)c2ccco2)CC1
The “hERG current change (%, negative = inhibition) at 10uM” value of the first is higher: -56.3% for the first, -65.7% for the second.

Going from CN(NC(=O)C(C)(C)C)c1nc(-c2ccccc2)nnc1C(F)(F)F to CC(C)C(=O)NNC(=O)CSc1ncnc2c1cnn2-c1ccccc1Cl, the “hERG current change (%, negative = inhibition) at 10uM” value rises from -4.05% to 9.5%.

First: Cc1sc2nc(C(C)C)nc(SCC(=O)N3CCN(C(=O)c4ccco4)CC3)c2c1C
Second: Cc1sc2ncnc(SCC(=O)N3CCN(C(=O)c4ccco4)CC3)c2c1C
The “hERG current change (%, negative = inhibition) at 10uM” value of the first is lower: -72.3% for the first, -70.1% for the second.

Going from Cc1sc2nc(C(C)C)nc(SCC(=O)NCc3ccco3)c2c1C to Cc1sc2nc(C(C)C)nc(SCC(=O)N3CCOCC3)c2c1C, the “hERG current change (%, negative = inhibition) at 10uM” value falls from 2.82% to -0.958%.
